This is a sample that favours compounds with a hit; in the whole collection about 1.2% have one here.
ASM inhibitor – human S-ASM enzyme inhibition. AID 504937. Potency, µM (top dose mostly 57.5 µM), without a hit: at the highest dose activity change, negative = inhibition, hits mostly inhibitors. placental ASM, HMU-PC fluorogenic substrate, 60 min. actives 0.006% (n = 340,000). P17405; also: potency is read from the fitted curve at half-maximal effect
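Human placenta-derived ASM preincubated with compound 10 min at room temperature, then reacted with 9 uM (final) fluorogenic HMU-PC substrate for 60 min at 37 C. Stop solution raises pH to 10; fluorescence read at Ex 386/Em 447 nm.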
KCNH2 3.1 block – inhibitors of human KCNH2 3.1 potassium channel isoform; actives 0.95% (n = 340,000); U2OS KCNH2 3.1, thallium flux FluxOr; hits give low values; AID 720553; activity change, % (tested at about 1.8 µM);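 active = maximum activity change below -70%; inconclusive = maximum activity change from -70% to -50%; inactive = maximum activity change above -50%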;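 also: thallium influx rate constant from kinetic fluorescence after stimulation buffer; % is scaled to controls: 0 for no effect and ±100 for the full control effect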
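Measured as rate of thallium-driven FluxOr signal in transduced U2OS cells carrying the 3.1 channel, read kinetically for 2 min upon stimulation; values are rate constants scaled to DMSO control wells.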
mIDH1 inhibitor – blocks human mutant IDH1 R132H enzyme; IDH1-R132H enzyme, NADPH consumption, diaphorase/resazurin fluorescence; Potency, µM (top dose mostly 76.6 µM), for the others: at the top dose activity change, negative = inhibition, most hits filed as inhibitors; actives 0.093% (n = 390,000); also: potency is read from the fitted curve at half-maximal effect; % is scaled to controls: 0 for no effect and ±100 for the full control effect; nearly all actives have a fitted effect of over 65% in size
Target sequence (O75874 whole entry R132H, stated change not applied): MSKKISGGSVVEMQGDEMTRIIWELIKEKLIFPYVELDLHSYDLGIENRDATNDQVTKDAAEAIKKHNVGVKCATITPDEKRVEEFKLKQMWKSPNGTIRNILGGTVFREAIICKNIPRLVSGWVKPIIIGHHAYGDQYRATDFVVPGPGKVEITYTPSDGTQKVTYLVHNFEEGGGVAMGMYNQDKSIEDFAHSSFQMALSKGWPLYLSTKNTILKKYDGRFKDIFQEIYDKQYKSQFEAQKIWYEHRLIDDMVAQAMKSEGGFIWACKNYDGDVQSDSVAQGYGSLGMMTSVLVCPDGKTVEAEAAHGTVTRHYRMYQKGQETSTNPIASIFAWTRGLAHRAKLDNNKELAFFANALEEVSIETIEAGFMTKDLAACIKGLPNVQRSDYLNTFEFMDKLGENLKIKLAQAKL
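IDH1-R132H (0.5 ug/mL) preincubated 30 min with compound, then NADPH (0.016 mM) and alpha-KG (2 mM) added; 80 min at RT, pH 7.5. Remaining NADPH coupled via diaphorase/resazurin to fluorescence (540/590 nm); concentration-response curves normalized to no-enzyme control.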
Apoferritin bind – candidate novel general anesthetic via apoferritin binding; P02791; apoferritin/1-aminoanthracene competitive binding, fluorescence; Potency, µM (highest dose often 77.5 µM), for the others: top-dose activity change, negative = displacement, usual class: inhibitors; actives 0.074% (n = 350,000); AID 485281; also: potency is read from the fitted curve at half-maximal effect; % is scaled to controls: 0 for no effect and ±100 for the full control effect; nearly all actives have a fitted effect of over 20% in size
Target sequence (P02791 2-175 limits assumed): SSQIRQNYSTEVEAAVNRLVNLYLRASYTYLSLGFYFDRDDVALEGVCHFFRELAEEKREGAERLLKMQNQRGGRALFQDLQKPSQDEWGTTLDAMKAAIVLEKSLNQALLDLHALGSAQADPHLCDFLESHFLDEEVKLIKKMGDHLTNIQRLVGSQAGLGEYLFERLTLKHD
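Probe: 1-aminoanthracene (50% saturated, PBS). Protein: horse-spleen apoferritin, 10 uM. Incubation: 10 min, room temperature. Detection: 380 nm excitation, 535 nm emission. Analysis: normalized response, four-parameter Hill.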
KCNH2 WT inh – inhibitors of human wildtype KCNH2 potassium channel; actives 0.37% (n = 340,000); U2OS, BacMam KCNH2, thallium flux FluxOr; hits give low values; AID 720551; activity change, % at 1.84 µM;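 active = maximum activity change below -70%; inconclusive = maximum activity change between -70% and -50%; inactive = maximum activity change above -50%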; also: % is scaled to controls: 0 for no effect and ±100 for the full control effect
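U2OS cells were transduced with wild-type KCNH2 virus (2.03 x 10^8 / mL) for 4 h at room temperature, then cultured overnight at 37 C. Thallium flux was read with FluxOr dye. Rate constants were normalized to DMSO controls.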
* marks the source's active call; other numbers are inactive results; ? = inconclusive; nt = not tested or not shown; [ ] = dose if it differs, or a comment. Unless noted, calls follow the shape of the dose curve; as a rule, active = well fitted inhibition curve with a large enough effect; inconclusive = small, poorly fitted or top-dose-only effect; inactive = no such curve, though single readings can be large or run the other way.

SMILES	ASM inhibitor	KCNH2 3.1 block	mIDH1 inhibitor	Apoferritin bind	KCNH2 WT inh
c1ccc(N2CCN(c3nc(NCc4ccco4)c4ccccc4n3)CC2)cc1	-20.8%	-103.7*	-1.9%	-3.5%	-80.7*
CC1=CC(C)(C)N(C(=O)CSc2ncn[nH]2)c2ccccc21	0.0%	-78.3*	10.0%	-8.9%	-9.2
CCCCCCCN1C(N(C)C)=NC[C@@H]1Cc1ccccc1	-0.4%	-90.1*	19.1%	nt	-41.9
CCOc1ccc(CN2CCCC(CNC(=O)c3ccc(F)cc3)C2)cc1CO (centres undefined)	3.6%	-100.8*	0.5%	-8.7%	nt
C=C1C=C(Br)C2(OCCCO2)[C@H]2OC12 (some centres undefined)	nt	nt	nt	0.7%[15.3 µM]	nt
Cc1cccc(S(=O)(=O)Nc2nc3ccccc3nc2Nc2ccc3c(c2)OCO3)c1	17.6%	-5.1	0.0%	107.9%	-5.2
COc1ccc(NC(=O)c2nc(-c3ccc(C)cc3)n3c2CCCCC3)c(OC)c1	nt	nt	-11.3%	-13.1%	nt
CC(=O)Oc1ccc2c(c1)Oc1cc(OC(C)=O)ccc1C21OC(=O)c2ccccc21	-3.1%	-145.7*	-7.6%	42.5%	-122.1*
COc1ccc(OC(=O)N(C)C[C@H]2OCc3cn(nn3)CCCC(=O)N([C@H](C)CO)C[C@@H]2C)cc1	nt	-6.9	-0.1%	nt	0.2
COc1cc(OC)c(OC)cc1CNCCCSc1nnnn1C	nt	nt	-16.2%	0.7%	nt
COc1ccc(C2CC(=O)N(CC(=O)Nc3ccc(C)c(Cl)c3)c3ccccc3S2)cc1OC (centres undefined)	nt	nt	-9.1%	1.3%	nt
CCOC(=O)C1(N(CC)CC)Sc2cc(C)ccc2NC1=O (centres undefined)	-3.4%	-2.9	5.2%	-15.4%	-5.5
COc1ccc(NC(=O)COC(=O)CCCC2=NS(=O)(=O)c3ccccc3N2)cc1	1.8%	1.3	7.1%	-2.5%	-42.7
COc1ccc(C(=O)OCC(=O)NC(C)CCc2ccccc2)cc1OC (centres undefined)	1.4%	80.1	9.5%	1.2%	-77.3*
CCOC(=O)N1CC=C2C(C#N)=C(N)C(C#N)(C#N)[C@H](c3ccc(OCC)c(OCC)c3)[C@H]2C1	13.5%	nt	-9.2%	?	-11.6
COc1cc(NC(=O)c2cc3nc(-c4ccccc4)cc(-c4ccccc4)n3n2)cc(OC)c1OC	-6.4%	-72.9*	5.8%	-10.0%	-4.7
O=C(CSc1nc2ccccc2[nH]1)NCCc1ccc(Cl)cc1	-2.8%	-29.7	9.3%	-1.3%	-120.6*
CCCn1ncc(CN2CCC(C(=O)Nc3cccc(-c4cccc(F)c4)c3)CC2)c1C	-3.4%	-85.3*	23.2%	-12.3%	?
Cc1ccc2c(c1)N(C(=O)CCC(=O)NCCCN1CCOCC1)CCO2	5.4%	-127.7*	-3.1%	-10.7%	-3.6
COc1ccc(C(=O)N2CCN(CCNC(=O)C(=O)Nc3ccc(Br)cc3)CC2)cc1	-0.5%	-104.5*	1.6%	-3.3%	20.2
COc1ccc(NC(=O)CN2CCN(CC(=O)Nc3ccccc3OC)CC2)c(OC)c1	-0.9%	-30.8	-8.8%	-5.8%	17.5
O=C(CSCCO)Nc1ccc(C2CCCCC2)cc1	-2.7%	-7.9	5.7%	7.08µM*	-1.3
O=C(/C=C/c1cn(CC(O)CN2CCCCCC2)c2ccccc12)c1cccs1 (centres undefined)	103.6%	-85.7*	-0.3%	-1.8%	-1.1
CCCCOc1ccc(C(=O)Nc2cc(-c3cn4cccnc4n3)ccc2OC)cc1	nt	nt	-1.6%	-7.9%	nt
N#C/C(=C/c1cn(-c2ccccc2)nc1-c1cccc(OCc2ccc(F)cc2)c1)C(=O)NCCCn1ccnc1	nt	-92.5*	-2.0%	?	-25.3
SMILES	ASM inhibitor	KCNH2 3.1 block	mIDH1 inhibitor	Apoferritin bind	KCNH2 WT inh
COc1ccc(C(=O)C2CCCN(Cc3cccn3-c3ccccn3)C2)cc1F (centres undefined)	0.9%	-93.3*	-0.7%	-21.0%	-96.2*
O=C(NCCc1ccccc1)C1CCCN(S(=O)(=O)c2cccnc2)C1 (centres undefined)	2.6%	11.7	0.0%	-10.1%	-253.9*
CSc1ccc(CCNC(=O)NCc2noc3ccccc23)cc1	nt	nt	-0.9%	5.8%	nt
COc1cc(NC(=O)CN2CCN(CC(=O)Nc3ccc(F)cc3)CC2)cc(OC)c1	nt	nt	2.9%	5.9%	nt
CCOc1cccc(CN2CCCC(N3CCN(c4cccc(Cl)c4)CC3)C2)c1O (centres undefined)	1.3%	-81.9*	16.5%	-12.8%	-36.5
O=C(Nc1cccc(-c2cccc(Cl)c2)c1)C1CCN(Cc2ccon2)CC1	-8.7%	-47.7	-2.0%	-8.2%	37.9
CCCSc1nc2sc3c(c2c(=O)n1-c1ccccc1)CCC(C)C3 (centres undefined)	nt	nt	0.0%	-0.6%	nt
O=c1cc(-c2cccc(F)c2)[nH]c2cc(Cl)ccc12	nt	nt	nt	-9.9%[163 µM]	nt
COc1ccc(/C=C/CN2CCN(Cc3cccc(OC)c3)C(CCO)C2)cc1 (centres undefined)	0.3%	-17.4	-2.1%	-9.3%	-0.5
Cc1ccc(C)c(NC(=O)CSc2ncc3c(n2)-c2ccc(Cl)cc2N(C)S3(=O)=O)c1	nt	nt	4.1%	-0.5%	nt
CC(C)CCC(CCN1CCCC1)c1ccc2c(c1)OCO2 (centres undefined)	-1.4%	-104.7*	6.4%	-3.9%	?
CCOC(=O)c1c(S(=O)(=O)N2CCCC(C(=O)N3CCN(c4cccc(C)c4C)CC3)C2)c(C)n(C)c1C (centres undefined)	nt	nt	-14.1%	-12.7%	nt
O=C(COc1ccccc1F)Nc1ccc2nc(SCC(=O)N3CCOCC3)sc2c1	nt	nt	0.0%	5.8%	nt
CCC(=O)N1c2ccc(S(=O)(=O)N3CCN(c4ccc([N+](=O)[O-])cc4)CC3)cc2CC1C (centres undefined)	-1.9%	-99.1*	3.4%	-16.4%	-11.8
Cc1ccc(OC(=O)N(C)C[C@@H]2OCc3cn(nn3)CCCC(=O)N([C@@H](C)CO)C[C@H]2C)cc1	nt	-70.3*	2.4%	nt	17.7
COCCNC(=O)c1ccc2c(c1)N(Cc1c(F)cccc1Cl)C(=O)c1ccccc1S2	nt	nt	-12.7%	-8.5%	nt
COc1ccc(-c2nc(Cn3c(SCc4cccc(F)c4)nc4ccncc43)c(C)o2)cc1OC	-6.2%	-107.1*	-8.3%	-2.6%	-0.9
CCOC(=O)C1CCN(c2ncnc3c2c(-c2ccccc2)cn3-c2ccc(Cl)cc2)CC1	nt	nt	8.0%	-6.4%	nt
O=C(O)c1cccc(NS(=O)(=O)c2ccc(Oc3ccc(S(=O)(=O)Nc4cccc(C(=O)O)c4)cc3)cc2)c1	9.5%	1.3	2.0%	nt	-144.2*
CCc1ccccc1NC(=O)CN1C(=O)COc2ccc(S(=O)(=O)N3CCCCCC3)cc21	nt	nt	3.3%	-1.8%	nt
COc1cc(CN2CCN(S(=O)(=O)c3ccccc3)CC2)cc(OC)c1OC	-6.7%	20.2	-4.8%	-3.5%	-0.7
